Measurements as given in PubChem BioAssay (Tox21).
Inconclusive results are not listed. Values without a mark were called inactive. Active and inactive are the calls of the source. Calls come from the whole dose curve; as a rule, active = well fitted cell-killing curve with a large enough effect in the repeat runs; inconclusive = weak or mixed curves, or effect the other way; inactive = flat fitted curve, though single readings scatter.

test: cAMP Responsive Elements (CRE) small molecule antagonists, cell-based qHTS assay: qHTS cell viability counter screen (AID 2060913); conditions: CRE-bla HEK293T viability, CellTiter-Glo luminescence, 5 h; series mostly up to 92.4 µM; viability change, negative = cytotoxic: at the top concentration; note: nearly all actives have a fitted effect of over 40% in size
Method in brief: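 CRE-bla HEK293T cells were seeded in assay medium with 10% dialyzed FBS, incubated 18 hrs at 37 C, then exposed to compounds plus 0.25 uM final NKH477 for 3 hrs. Viability was read by CellTiter-Glo luminescence after 30 min, in the same wells.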
% is set by controls: 0 for no effect and ±100 for the full control effect; potency is the fitted concentration of half-maximal effect.

| SMILES | Potency | viability change, negative = cytotoxic |
| --- | --- | --- |
| CCCCCCCC(=O)O | inactive | – |
| Nc1ncnc2c1ncn2[C@H]1CC[C@@H](CO)O1 | – | 15.1% |
| OC1CCCCC1 | inactive | – |
| O=C(Nc1cccc([N+](=O)[O-])c1)c1cc2ccccc2cc1O | – | -22.5% |
| CC(=O)Oc1ccc(C(c2ccc(OC(C)=O)cc2)c2ccccn2)cc1 | inactive | – |
| CCOC(=O)CC(=O)C(=O)OCC | – | -30.4% |
| Cc1ccccc1N1C(=O)c2cc(S(N)(=O)=O)c(Cl)cc2NC1C (stereo not given) | – | 6.36% [at 42.5 µM] |
| Cc1c(C)n(CCN(C)C)c2ccc(C(=O)OCCN(C)C)cc12 | – | -0.195% [at 42.5 µM] |
| CCC(C)(C)C1CCC(O)CC1 (stereo not given) | – | -8.99% |
| c1coc(Cn2cccc2)c1 | – | 18% |
| O=C(NCCO[N+](=O)[O-])c1cccnc1 | – | -0.927% [at 42.5 µM] |
| Nc1cc([N+](=O)[O-])ccc1O | inactive | – |
| C=C(C)C1CCC(C)CC1O (stereo not given) | – | 1.4% |
| O=C1c2cccc(O)c2C(=O)c2c(O)cc(CO)cc21 | – | -11.5% |
| CCN(CC)C(=O)N(CC)CC | – | 0.0634% |
| CC(C)C(=O)OCc1cccc(OC(=O)[C@@H]2N3C(=O)[C@@H](NC(=O)Cc4ccccc4)[C@H]3SC2(C)C)c1 | – | 5.48% [at 42.5 µM] |
| C=C(C)C(=O)OCCOCC | – | -0.872% |
| CN1CCCN=C1/C=C/c1cccs1 | – | 16% [at 42.5 µM] |
| CC(C)NCC(O)c1ccc(NS(C)(=O)=O)cc1 (stereo not given) | – | -5.48% |
| O=C(c1ccc(O)cc1)c1ccc(O)cc1 | – | -10.2% |

| SMILES | Potency | viability change, negative = cytotoxic |
| --- | --- | --- |
| CC(c1cc(C(C)(C)C)cc(C(C)(C)C)c1O)c1cc(C(C)(C)C)cc(C(C)(C)C)c1O | – | -6.48% |
| O=C(O)C(=O)Cc1c[nH]c2ccccc12 | – | 5.19% |
| N[C@H]1C(O)O[C@H](CO)[C@@H](O)[C@@H]1O (stereo not given in full) | – | 0.955% [at 42.5 µM] |
| CC(C)=CCC[C@H](C)CCO | – | 10.7% |
| CN(C)c1ccc(SC#N)cc1 | – | -0.473% |
| CCCCCCCCCCCCCCCCO | inactive | – |
| O=CN1CCCCC1 | – | 5.02% |
| Oc1ccc(Cl)cc1Cc1cc(Cl)ccc1O | 50.8 µM (active) | – |
| CCC(CO)(CO)[N+](=O)[O-] | – | 1.96% |
| O=C(NCN1CCOCC1)c1cnccn1 | – | 0.0803% [at 42.5 µM] |
| Nc1ccc(C(=O)Oc2ccccc2)c(O)c1 | – | -4.47% [at 42.5 µM] |
| COC(=O)[C@H]1[C@H]2C[C@@H]3c4[nH]c5cc(OC)ccc5c4CCN3C[C@H]2C[C@@H](OC(=O)COc2ccc(OC)cc2)[C@@H]1OC | – | 3.64% [at 42.5 µM] |
| CC[C@@H](CO)NCCN[C@@H](CC)CO | – | -0.674% [at 42.5 µM] |
| Brc1c(NC2=NCCN2)ccc2nccnc12 | – | 0.835% [at 42.5 µM] |
| CC(C)=CCOC(=O)c1ccccc1 | – | 6.31% |
| CC(=O)CCc1ccc(OC(C)=O)cc1 | – | 0.994% |
| CC(=O)OCCC1CCCCC1 | – | -14% |
| CC(=O)O[Si](C)(OC(C)=O)OC(C)=O | – | 2.08% |
| CCN1C(=O)c2ccccc2C1Nc1ccc(OCCN2CCCCC2)cc1 (stereo not given) | – | 3.27% [at 42.5 µM] |
| COc1ccc(/C=C/c2cc(OC)cc(=O)o2)cc1 | – | 2.04% [at 42.5 µM] |
